IL-1B inflam inh: blocks inflammasome-driven IL-1 beta release | THP-1 LPS/ATP IL-1B secretion, AlphaLISA, 16 h; active compounds read low | activity change, % at 57.5 µM | actives 4.7% (n = 360,000) | AID 743279; in the data active = activity change below about -50%; inconclusive = mostly about -30% to -49%; also: % is scaled to controls: 0 for no effect and ±100 for the full control effect
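THP-1 cells pretreated 1 hr with compounds (up to 57.5 uM final), then stimulated with LPS (250 ng/mL final) plus ATP (1.25 mM final); secreted IL-1B measured by AlphaLISA after 16 hr, decreased signal indicating inhibition.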
ATXN viability: viability counter-screen for ATXN expression inhibitors | S2 cells (HEK-293 line with an ATXN2-luciferase reporter) viability, CellTiter-Fluor protease fluorescence, 24 h | AID 651635 | Potency, µM (titrated, usually from 56.7 µM), most hits filed as cytotoxic | actives 0.49% (n = 400,000); also: potency is read from the fitted curve at half-maximal effect; nearly all actives have a fitted effect of over 40% in size
ATXN2 expr inh: ATXN2 expression inhibition; HEK-293 ATXN2-luciferase reporter, luminescence, 24 h; Potency, µM (top dose mostly 57 µM), for inactives: at the top dose activity change, negative = inhibition, hits mostly inhibitors; actives 0.72% (n = 360,000); also: potency is read from the fitted curve at half-maximal effect; % is scaled to controls: 0 for no effect and ±100 for the full control effect; nearly all actives have a fitted effect of over 55% in size
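ATXN2-luciferase reporter cells (luciferase flanked by upstream and downstream ATXN2 gene portions) were treated 24 h at 37 °C with compounds at up to 57 uM. SteadyGlo luminescence gave expression; GF-AFC fluorescence gave viability.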
USP2a inh: USP2a (human) protease inhibition; USP2 core, Ub-CHOP2 coupled fluorogenic reporter, 485/531; actives 0.01% (n = 330,000); Potency, µM (titrated, usually from 38.3 µM), inactives show top-dose activity change, negative = inhibition, most hits filed as inhibitors; AID 463254; O75604;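 also: potency is read from the fitted curve at half-maximal effect; plate controls were DMSO wells for no effect and full inhibition by NEM control for full effect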
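USP2 core (10nM final) preincubated 30min RT with compound in 20mM Tris-HCl pH 8.0, 2mM CaCl2, 2mM beta-mercaptoethanol, 0.05% CHAPS; 25nM Ub-CHOP2 plus 25nM reporter substrate added, fluorescence (Ex485/Em531) read after 60min.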
USP1-UAF1 inh: inhibitors of human USP1/UAF1 deubiquitinase. recombinant USP1/UAF1, Ub-Rhodamine cleavage fluorescence. Potency, µM (highest dose often 57.1 µM), inactives show top-dose activity change, negative = inhibition, usual class: inhibitors. actives 0.23% (n = 390,000). AID 743255; also: potency is read from the fitted curve at half-maximal effect; % is scaled to controls: 0 for no effect and ±100 for the full control effect; nearly all actives have a fitted effect of over 60% in size
Target sequence (O94782 whole entry, looked up): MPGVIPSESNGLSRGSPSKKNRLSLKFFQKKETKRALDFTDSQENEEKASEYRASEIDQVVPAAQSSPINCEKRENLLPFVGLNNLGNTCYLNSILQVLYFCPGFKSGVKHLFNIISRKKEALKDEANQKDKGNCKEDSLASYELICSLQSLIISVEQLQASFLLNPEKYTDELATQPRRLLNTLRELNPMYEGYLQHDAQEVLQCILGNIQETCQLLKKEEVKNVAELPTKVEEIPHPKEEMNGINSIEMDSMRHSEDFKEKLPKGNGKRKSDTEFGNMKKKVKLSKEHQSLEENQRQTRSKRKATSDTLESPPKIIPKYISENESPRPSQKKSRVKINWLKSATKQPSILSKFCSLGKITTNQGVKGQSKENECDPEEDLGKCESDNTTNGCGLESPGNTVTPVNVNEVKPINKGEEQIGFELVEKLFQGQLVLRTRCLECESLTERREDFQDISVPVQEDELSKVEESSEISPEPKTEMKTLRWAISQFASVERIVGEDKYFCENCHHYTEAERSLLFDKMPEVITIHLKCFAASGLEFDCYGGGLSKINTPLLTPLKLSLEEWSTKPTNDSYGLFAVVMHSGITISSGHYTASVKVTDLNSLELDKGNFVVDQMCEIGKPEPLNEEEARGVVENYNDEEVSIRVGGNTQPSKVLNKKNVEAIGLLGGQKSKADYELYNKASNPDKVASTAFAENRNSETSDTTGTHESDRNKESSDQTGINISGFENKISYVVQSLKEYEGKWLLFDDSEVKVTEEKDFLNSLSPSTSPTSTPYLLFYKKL
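Step one: compound is pinned into 1nM USP1/UAF1 in HEPES pH 7.8 buffer with TCEP. Step two: 15 min room-temperature incubation. Step three: Ub-Rho (150nM final) starts cleavage, tracked by fluorescence over six one-minute reads.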
Active calls of the source: *; i = inactive; u = inconclusive; x = no result shown; ! = not active in a repeat; [ ] = another dose, or the depositor's remark. Rows were chosen to be rich in hits. Some 4.8% of all compounds tested hit in one or more screens of this group. Unless noted, calls follow the shape of the dose curve; as a rule, active = well fitted curve in the direction sought with a large enough effect; inconclusive = small, poorly fitted or top-dose-only effect, or another doubt; inactive = no such curve, though single readings can be large; an effect the other way counts as inactive or inconclusive.

SMILES	IL-1B inflam inh	ATXN viability	ATXN2 expr inh	USP2a inh	USP1-UAF1 inh
O=[N+]([O-])c1ccc(COc2ccc(-c3[nH]ncc3-c3ccccc3)c(O)c2)cc1	-15	u	-39%	3%	-13%
CC(=O)c1cccc(NS(=O)(=O)c2cc(-c3onc(C)c3C)ccc2C)c1	x	i	0%	x	-6%
CCCCN1C(=O)/C(=C/C=C2/CC(C)(C)CN2C)SC1=S	-59*	i	65%	u	22µM*
Cc1cc(C)cc(Nc2cc(C)nc3nc(-c4ccco4)nn23)c1	x	x	x	x	-2%
COc1cc(CNCCNC(=O)c2nonc2N)ccc1OCc1ccc(Cl)cc1	-95*	i	-17%	-1%	-3%
CC1(C)Cc2c(sc3nc(-c4ccccc4)n(N)c(=O)c23)CO1	-76*	i	19%	-8%	-12%
Cc1sc2ncnc(N3CCN(CCOc4ccc(Cl)cc4)CC3)c2c1C	-58*	i	u	1%	-14%
O=C(/C=C\NCC(=O)c1ccccc1)c1ccc(F)cc1	14	i	20%	4%	-14%
COc1cc(CN2CCCC(CO)(Cc3ccccc3C)C2)cc2c1OCO2 (centres undefined)	-63*	i	-9%[11.3 µM]	1%	-20%
Cc1cc(C(=O)N2CCN(c3ccc([N+](=O)[O-])cc3)CC2)co1	-5	i	0%	1%	-8%
Cn1c(=O)c2cc(C(=O)N3CCN(c4ccc(Cl)cc4)CC3)sc2c2ccccc21	x	i	6%	x	-5%
COc1ccc(C(=O)Nc2ccc(N3CCN(c4ccccc4)CC3)c(C(=O)O)c2)cc1	x	i	28%	x	9%
N#C/C(=C(/O)c1ccc2c(c1)OCO2)c1nc2cc(C(F)(F)F)ccc2s1	-54*	i	u	2%	-12%
CCCNc1nc(N)nc(-c2cc(Cl)ccc2OC)n1	10	i	-1%	2%	-22%
COc1ccc(C(C)=O)cc1Cn1c(C)c(C(=O)NCCC#N)sc1=O	-16	i	9%	x	x
CSc1nnc(-c2ccc(S(=O)(=O)N3CCCCC3)cc2)o1	4	i	-5%	2%	-3%
Cc1ccc2c(c1)nnn2C1CCN(C(=O)Nc2ccccc2C)CC1	-57*	u	-34%	1%	-11%
COc1ccc(CN2CCc3c([nH]c4ccccc34)C2)c(OC)c1C	-89*	i	-36%	3%	-9%
O=c1c2ccccc2sn1-c1cc(S(=O)(=O)N2CCOCC2)ccc1N1CCOCC1	-102*	i	-14%	-2%	-6%
CCN1CC(CN(C)Cc2cn(-c3ccc(C)cc3)nc2-c2cccc(C)c2)CC1=O (centres undefined)	-86*	i	0%	-1%	-20%
Cc1ccc(NC(=S)N(CCN(C)C)Cc2cc3cc(C)cc(C)c3[nH]c2=O)cc1	-53*	i	-1%	3%	-3%
Cn1cc(C2CC(c3ccccc3)=NN2C(=O)c2ccccc2)c2ccccc21 (centres undefined)	-3	i	4%	4%	-3%
COc1ccc(CN2CCC(CO)(CCOc3ccccc3)CC2)c(OC)c1C	-104*	i	-29%	2%	1%
CCCC(O)c1nc2ccccc2n1CCCOc1ccc(Cl)cc1 (centres undefined)	x	i	-10%	x	u
COc1ccccc1Nc1nn2c(=O)c3ccc(C(=O)N4CCCC(C)C4)cc3nc2s1 (centres undefined)	-4	32µM*!	u	1%	-24%
SMILES	IL-1B inflam inh	ATXN viability	ATXN2 expr inh	USP2a inh	USP1-UAF1 inh
Cc1ccc(NC(=O)COc2ccccc2CNC(C)(C)CC(C)(C)C)cc1	-105*	22µM*	25µM*	-6%	-19%
Cc1cc(SC#N)cc(C)c1NC(=O)CCl	-64*	u	-9%	5%	-23%
CCOc1ccc(OCC)c(NC(=O)CN(C)S(=O)(=O)c2ccc3nc(C)sc3c2)c1	-50*	i	-16%	3%	-15%
O=C(COC(=O)CNC(=O)c1ccc(Cl)cc1Cl)NNC(=O)c1ccccc1F	1	i	-11%	0%	1%
CC(=O)O[C@@H]1CC2C3CCc4cc(OC(=O)c5ccccc5)ccc4C3CCC2(C)[C@H]1OC(C)=O (some centres undefined)	x	i	8%	x	x
O=c1cc(CN(Cc2ccccc2)Cc2ccccc2)c2c(ccc3ccccc32)o1	42	i	-3%	x	x
Nc1nc(Nc2ccccc2)nc(NCc2ccccc2)c1[N+](=O)[O-]	-69*	u	-18%	-1%	0%
COc1ccc(OC)c(-c2ccnc(-n3ncc(C(=O)NC(C)(C)CO)c3C3CC3)n2)c1	x	i	x	x	x
CC1CCN(CCc2nc3cc(NC(=O)COc4ccc(Cl)cc4)ccc3n2C)CC1	-96*	u	-10%	1%	-16%
O=C1C(Nc2cccc(O)c2)=C(N2CCCCC2)C(=O)c2ccccc21	-84*	i	-14%	2%	u
C[C@@H]1C(c2ccccc2)=NN(c2ccccc2)[C@H]1C(=O)N1CCOC1=O	-19	i	11%	-8%	-25%
Cc1nnnn1/C(=C\c1ccccc1)C(=O)OCC(=O)Nc1cccc(S(=O)(=O)N(C)C)c1	0	u	-28%	1%	-13%
CCOC(=O)c1cccc(Nc2ccc3cc(S(=O)(=O)N4CCCCC4)ccc3n2)c1	x	u	-39%	x	-2%
Cc1ccc2cc(C)c3nnc(SCC(=O)N4CCN(C(=O)c5ccco5)CC4)n3c2c1	-23	i	-10%	-1%	4%
Cc1cc2nc(-c3ccc(SCC(=O)NC(C)C)nc3)[nH]c2cc1C	x	x	x	-2%	x
COc1ccc(NC(=O)Nc2cc(C)ccc2F)cc1OC	-51*	i	54%	0%	-4%
Cc1ccc2oc(C(=O)N(Cc3cccc(F)c3)C3CCS(=O)(=O)C3)c(C)c2c1 (centres undefined)	x	x	x	x	-13%
COc1ccc(C(=O)Nc2ccccc2)cc1NC(=O)c1ccc([N+](=O)[O-])cc1	-63*	i	-1%	0%	-7%
CCOC(=O)C1(Cc2ccccc2)CCN(Cc2cccc3c2OCO3)CC1	-53*	i	-32%	-8%	-22%
O=C(NCCCN1CCN(CCCNC(=O)c2cccc(Cl)c2)CC1)c1cccc(Cl)c1	-57*	u	-9%	-1%	-14%
COc1ccc(C(=O)NCc2nc(-c3ccccc3NC(=O)c3cc(C)oc3C)oc2C)cc1F	x	i	x	x	x
CC(=O)Nc1ccc(S(=O)(=O)N(C)C2CCN(C)CC2)cc1	-3	i	-12%	1%	-6%
COc1ccc(NC(=O)CSc2nc3cc(OC)c(OC)cc3c3nc(-c4ccccc4)nn23)cc1Cl	x	i	-5%	x	-17%
Cc1ccc(S(=O)(=O)N2CCOCC2)cc1NC(=O)COC(=O)c1cnc(Cl)c(Cl)c1	-87*	i	-10%	0%	-4%
Cc1ccc(NC(=S)NNc2ncc(C(F)(F)F)cc2Cl)c(C)c1	0	i	-31%	-1%	-18%

Screening results from PubChem BioAssay.
